VACV Venus inh: inhibitors of vaccinia virus (Venus reporter). Vaccinia virus Venus reporter expression, fluorescence. Potency, µM (top dose mostly 36.5 µM), for the others: at the highest dose activity change, negative = inhibition, most hits filed as inhibitors. 330,000 compounds, 0.46% hits; calls by dose curve; tested in A549 cells; note: nearly all actives have a fitted effect of over 30% in size
FBPA Giardia inh: Giardia lamblia aldolase inhibition. A8B2U2. purified Giardia FBPA. Potency, µM (top dose mostly 59.6 µM), without a hit: top-dose activity, negative = inhibition, usual class: inhibitors. 290,000 compounds, 0.71% hits; active = well fitted inhibition curve with a large enough effect; inconclusive = small, poorly fitted or top-dose-only effect, or effect the other way; note: nearly all actives have a fitted effect of over 55% in size
Target sequence (A8B2U2 whole entry, looked up): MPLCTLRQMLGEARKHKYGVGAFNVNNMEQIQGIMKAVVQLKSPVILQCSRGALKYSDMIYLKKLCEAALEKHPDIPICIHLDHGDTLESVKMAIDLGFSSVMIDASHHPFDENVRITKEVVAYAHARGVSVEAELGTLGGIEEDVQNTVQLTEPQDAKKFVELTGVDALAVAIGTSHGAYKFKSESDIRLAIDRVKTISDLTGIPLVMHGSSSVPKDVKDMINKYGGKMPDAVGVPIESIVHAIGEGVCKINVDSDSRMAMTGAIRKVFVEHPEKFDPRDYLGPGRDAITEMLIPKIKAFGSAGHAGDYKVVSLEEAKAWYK
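40 nM FBPA preincubated 10 min at RT with compound (up to 57.5 uM final), then substrate plus GAPDH/TPI/NAD/arsenate coupling and diaphorase/resazurin added. Fluorescence read after 20 min at RT, 525/598 nm.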
VACV mCherry inh: inhibitors of vaccinia virus infection (mCherry reporter signal). 310,000 compounds, 0.63% hits. Potency, µM (titrated, usually from 36.5 µM), for the others: top-dose activity change, negative = inhibition, most hits filed as inhibitors. Vaccinia virus mCherry reporter infection, fluorescence; calls by dose curve; tested in A549 cells; note: nearly all actives have a fitted effect of over 35% in size
FMDV antiviral: blocks foot and mouth disease virus | FMDV antiviral cell-based qHTS | Potency, µM (series often up to 57.9 µM), for inactives: at the highest dose activity change, negative = inhibition, most hits filed as inhibitors | 410,000 compounds, 1.2% hits; calls by dose curve; tested in HEK293T cells; note: read-out not given here; nearly all actives have a fitted effect of over 45% in size
* hit, by the source's call; [ ] = dose if it differs, or a comment. Most compounds without a hit are left out; they make up all but 2.2% or so of the library. % is set by controls: 0 for no effect and ±100 for the full control effect; potency is the fitted concentration of half-maximal effect.

How did C(=C1c2ccccc2Oc2ccccc21)c1ccccc1 do in these assays?
VACV Venus inh: -9%; VACV mCherry inh: -13%

Results for CC[C@H](C)[C@H](NC(=O)[C@H](CC(C)C)NC(=O)[C@@H](N)CO)C(=O)NCC(=O)N[C@@H](CCCCN)C(=O)N[C@H](C(=O)O)C(C)C ?
FBPA Giardia inh: 3%

What do the screens show for `Cc1cc(C)n(-c2ccc(C(=O)Nc3cc(S(=O)(=O)N(C)C)ccc3Cl)cc2)n1`?
VACV Venus inh: -15%; FBPA Giardia inh: -14%; VACV mCherry inh: inconclusive; FMDV antiviral: 28µM*

Results for Cc1csc(C(C)N(C)C(=O)c2cc(NC(=O)C3CCC3)c3c(c2)nc(-c2ccncc2)n3C)n1 (configuration not stated) ?
VACV Venus inh: -11%; VACV mCherry inh: inactive; FMDV antiviral: 15%

What do the screens show for `C=CCSc1nc2ccccc2n1C(=O)/C=C/c1cc(OC)c(OC)c(OC)c1`?
FBPA Giardia inh: 0%; FMDV antiviral: 8.9µM*

What do the screens show for `CC(NCC(=O)Nc1ccccc1C(=O)NC1CC1)c1ccc(Cl)cc1` (configuration not stated)?
VACV Venus inh: -7%; VACV mCherry inh: -14%; FMDV antiviral: 20µM*

What do the screens show for `COc1ccccc1-c1ccnc(-n2ncc(C(=O)NCC3(N4CCOCC4)CCCC3)c2C)n1`?
VACV Venus inh: -10%; VACV mCherry inh: -14%; FMDV antiviral: -3%

How did COC(=O)CCC(=O)OC1(C)C(=O)C2=CN(Cc3ccc(OC)cc3)C(c3ccc(OC)cc3)=CC2=C(Br)C1=O (configuration not stated) do in these assays?
VACV Venus inh: -5%; FBPA Giardia inh: inconclusive; VACV mCherry inh: -13%; FMDV antiviral: 8%

How did CCc1ccc(NC(=S)Nn2cnnc2)cc1 do in these assays?
VACV Venus inh: -7%; FBPA Giardia inh: -25%; VACV mCherry inh: -12%; FMDV antiviral: 9%

What do the screens show for `CCn1c2ccccc2c2cc(/C=C3/C=Cc4ccccc43)ccc21`?
VACV Venus inh: -21%; VACV mCherry inh: -8%

How did O=C(CSc1ccc2ccccc2c1Br)Nc1cccc(S(=O)(=O)NC2=NCCCCC2)c1 do in these assays?
VACV Venus inh: 10µM*; FBPA Giardia inh: 2%; VACV mCherry inh: inconclusive; FMDV antiviral: -19%

How did Clc1nc(NCc2cccs2)c2[nH]cnc2n1 do in these assays?
VACV Venus inh: -26%; VACV mCherry inh: -30%

How did Cc1cccc(-c2nc(CSCC(=O)N3CCN(c4cccc(C)c4C)CC3)c(C)o2)c1 do in these assays?
VACV Venus inh: -10%; VACV mCherry inh: -8%; FMDV antiviral: inconclusive

Results for COc1ccccc1OCc1ccc(C(=O)Nc2ccccc2)cc1 ?
FMDV antiviral: 27%

How did Cc1ccc(-n2[nH]c(=O)c(-c3ccccn3)c2C)cc1 do in these assays?
VACV Venus inh: -15%; FBPA Giardia inh: -25%; VACV mCherry inh: -9%; FMDV antiviral: 7.1µM*

What do the screens show for `CCN(CC)CCOC(=O)c1ccc(NC(=O)c2nn(-c3ccc(C)cc3)c(=O)c3c2c2ccccc2n3C)cc1`?
VACV Venus inh: 5µM*; VACV mCherry inh: 5.6µM*; FMDV antiviral: -11%

How did CCCCCSc1nncc(=O)[nH]1 do in these assays?
FBPA Giardia inh: 5%; FMDV antiviral: 15%

What do the screens show for `COc1ccc(NC(=O)C(=O)NCC(c2cccnc2)N2CCc3ccccc3C2)cc1` (configuration not stated)?
VACV Venus inh: -23%; VACV mCherry inh: -22%; FMDV antiviral: inconclusive

Results for COC(=O)C[C@H]1c2ccccc2[C@H]2C(=C[C@@H](C)[C@H]3C(=O)N(O)C(=O)[C@H]32)N1C(=O)OC ?
FBPA Giardia inh: 4%[12.9 µM]

What do the screens show for `O=C(COc1ccc(Cl)cc1)Nc1ccc(N2CCN(C(=O)c3ccco3)CC2)cc1`?
VACV Venus inh: inconclusive; FBPA Giardia inh: -3%; VACV mCherry inh: -20%

Results for COc1cc(/C=C2/SC(=S)NC2=O)ccc1OS(=O)(=O)c1ccc(C)cc1 ?
VACV Venus inh: -25%; FBPA Giardia inh: 15%; VACV mCherry inh: -15%; FMDV antiviral: 28µM*

How did O=[N+]([O-])c1ccc(Oc2cccc3cccnc23)c([N+](=O)[O-])c1 do in these assays?
VACV Venus inh: -24%; FBPA Giardia inh: 20µM*; VACV mCherry inh: inconclusive; FMDV antiviral: inconclusive

Results for C=C1[C@@H](O)CN(Cc2ccc(OC)cc2)S1(=O)=O ?
VACV Venus inh: 28µM*; VACV mCherry inh: inconclusive

Results for COC(=O)c1ccc(C2CC(=O)Nc3c2c(C)nn3-c2nc(C)cc(C)n2)cc1 (configuration not stated) ?
VACV Venus inh: -13%; VACV mCherry inh: -6%; FMDV antiviral: 11%

How did S=c1sc2c(N3CCN(Cc4ccccc4)CC3)ncnc2n1-c1ccccc1 do in these assays?
VACV Venus inh: 19%; FBPA Giardia inh: 0%; FMDV antiviral: 28µM*

Results for O=C1NC(=O)N(c2ccccc2F)C(=O)/C1=C/c1cn(CC(=O)N2CCOCC2)c2ccccc12 ?
VACV Venus inh: -12%; FBPA Giardia inh: 15%; VACV mCherry inh: inactive; FMDV antiviral: 22µM*

What do the screens show for `Cc1ccc(CS(=O)(=O)c2ncc(Cl)c(C(=O)Nc3ccc(OC(F)F)cc3)n2)cc1`?
VACV Venus inh: -30%; VACV mCherry inh: -16%; FMDV antiviral: 25µM*

How did C/C(=N\Nc1ncc(Cl)cc1Cl)c1ccccn1 do in these assays?
VACV Venus inh: 16%; FBPA Giardia inh: -14%; VACV mCherry inh: inconclusive; FMDV antiviral: 5.6µM*

Results for CCc1nnc(NC(=O)c2nc(S(=O)(=O)Cc3cccc(C)c3)ncc2Cl)s1 ?
VACV Venus inh: 2%; FBPA Giardia inh: inconclusive; VACV mCherry inh: 10%[7.34 µM]; FMDV antiviral: 4.5µM*

How did COc1ccc(-c2cc(NC=O)c3ncc(-c4cccc(C(C)=O)c4)n3c2)cc1 do in these assays?
VACV Venus inh: inconclusive; VACV mCherry inh: 13µM*; FMDV antiviral: -4%

What do the screens show for `Clc1ccc(SCCOCCN2CCCCC2)cc1`?
VACV Venus inh: -14%; FBPA Giardia inh: -21%; VACV mCherry inh: -24%; FMDV antiviral: 0%

What do the screens show for `CC(C)(C)C(=O)Cn1c(=N)n(Cc2ccccc2)c2ccccc21`?
VACV Venus inh: inconclusive; FBPA Giardia inh: 1%; VACV mCherry inh: 8.9µM*; FMDV antiviral: -24%

Results for Cc1nn2c(=O)cc(COC(=O)c3cccc(NC(=O)c4cccs4)c3)nc2s1 ?
VACV Venus inh: -19%; VACV mCherry inh: inactive; FMDV antiviral: 10µM*

What do the screens show for `Cc1ccc2c(/C=C/c3ccc(N(C)C)cc3)ccnc2c1C`?
VACV Venus inh: -1%; VACV mCherry inh: -7%

What do the screens show for `CCCN1CNc2c(c(=O)[nH]c(=S)n2CCc2cc(Cl)cc(Cl)c2)C1`?
VACV Venus inh: -8%; VACV mCherry inh: 0%
